Experimental data taken from ChEMBL document CHEMBL3988442, “University of Dundee, Small-Polar-MMV Screening Library” (2021).
Screen size: about 38,000 compounds; about 1,200 (3.2%) showed an effect of 50% or more. The median lay at about -58%. The list comes from a sample in which strong results are over-represented; it also holds similar structures and randomly drawn compounds.

Test system: Plasmodium falciparum
Assay: Calibr Malaria Delayed Death Assay SOP
Format: functional, organism-based
Set-up: scale not given: in the data most compounds retested in dose-response had high values
Details: concentration 4.99e-06 (unit not given; other assays of the set use mol/L)

In order of rising “Percent Effect” value:
1. O=C(O)C(F)(F)F.O=C(O)C(F)(F)F.O=C(O)[C@]12CCCN(Cc3ccsc3)C[C@H]1CN(c1ccccn1)C2  -252.9%
2. O=C(O)C(F)(F)F.O=C(O)[C@]12CCCN(Cc3ccsc3)C[C@H]1CN(c1ncccn1)C2  -238.9%
3. O=C(O)C(F)(F)F.O=C(O)C(F)(F)F.c1cnc(N2CCCC3(CCN(c4ncccn4)C3)C2)nc1 (stereo not given)  -228.4%
4. Cc1n[nH]c(SCCNC2CCN(c3nc4ccccc4s3)CC2)n1  -208.3%
5. CCC(=O)N1CCC(c2cncc(Oc3cccnc3)n2)CC1  -187.7%
6. O=S(=O)(NCCN1CCCCC1Cn1cncn1)c1ccccc1 (stereo not given)  -173.3%
7. COc1ccc2c(c1)[C@@H](CCNC(C)=O)CC(C)(C)O2  -172.5%
8. CCc1nnc(CN2CCN(c3cccc(OC)c3)C(=O)C2)o1  -165.5%
9. Cc1nc(C2CCCNC2)cc(N(C)CCc2cn[nH]c2)n1 (stereo not given)  -154.6%
10. c1csc(CN(Cc2ccsc2)CC2CCCO2)n1 (stereo not given)  -152.6%
11. Cc1cnc(N2CCC3(CCCN(c4ncc(F)cn4)C3)C2)nc1 (stereo not given)  -149.1%
12. COCC(=O)NCC[C@H]1CC(C)(C)Oc2ccccc21  -148.4%
13. CSc1nc2ccsc2c(=O)n1CC(=O)N1CCCCC1C (stereo not given)  -137.7%
14. O=C(NCc1ccccc1)NCC(O)c1cccc(F)c1 (stereo not given)  -134.7%
15. O=C(CN1CCCS1(=O)=O)Nc1ccc(OC2CCCC2)cc1  -131%
16. CN1CC(NC(=O)Nc2cnn(-c3ccccc3Cl)c2)CCC1=O (stereo not given)  -125.7%
17. O=C(C1CC2(CCNCC2)CN1)N1CCN(c2ccccc2)CC1 (stereo not given)  -125.3%
18. Cc1nc(C)c(C(=O)Nc2cnn(CC(=O)NC3CCCC3)c2)s1  -124.2%
19. CC(C)(C)c1noc(CCC(=O)N2CCN(Cc3ccc(Cl)s3)CC2)n1  -118.6%
20. Fc1cnc(N2CCCC3(CCN(c4ncccn4)C3)C2)nc1 (stereo not given)  -118%
21. O=C(NC1CCS(=O)(=O)C1)c1cc(Sc2ncccn2)ccn1 (stereo not given)  -115.2%
22. Cn1cc(NS(=O)(=O)CC2CCCCO2)cn1 (stereo not given)  -113.3%
23. CC(C)(C)OC(=O)N1CCCN(c2nnc(Br)s2)CC1  -110%
24. O=C(c1cc2c(F)cccc2[nH]1)N1CCC(Nc2cccnn2)CC1  -107.1%
25. Cn1cc(C2CCCN2C(=O)CCCOc2ccc(F)cc2)cn1 (stereo not given)  -105.8%
26. O=C(c1ccoc1)N1CCC(Nc2cccnn2)CC1  -103.3%
27. CN(C)C(=O)Cc1nc(CN2CCCCC2Cn2cccn2)cs1 (stereo not given)  -103.2%
28. CCOc1cccc(CNC(=O)c2cnn(CC)c2C(F)(F)F)c1  -100.3%
29. NCC(=O)N1CCC(c2cncc(Oc3cccnc3)n2)CC1  -100.1%
30. Cc1cccc(-n2cc(CN3CCN(C)[C@@H]4CS(=O)(=O)C[C@@H]43)cn2)c1  -99.09%
31. COc1ccccc1C(=O)Nc1c(F)c(C(=O)NCCC(C)C)nn1C  -92.84%
32. CC1CCN(C(=O)c2cnc3cc(C(=O)N(C)C)n(C)c3c2)CC1  -87.49%
33. Cc1nc(C)n(CC2CCCN(Cc3noc(C)n3)C2)n1 (stereo not given)  -83.37%
34. Cc1nc2c(N3CCN(Cc4ccccc4)CC3)nc(N)nc2n1C  -81.58%
35. CN(Cc1ccc(N2CCOCC2)cc1)Cc1noc(C(C)(C)C)n1  -81.05%
36. COCc1nc(N2CC[C@H](N(C)C)C2)c2cnn(C)c2n1  -79.09%
37. OC1(CNCc2cnc(N3CCOCC3)nc2)CCCCC1  -76.92%
38. CCCc1nnc(N2CCN(c3ccccc3F)CC2)o1  -72.7%
39. Cc1cccc(N2CCN(C(=O)C3CC4(CCNCC4)CN3)CC2)n1 (stereo not given)  -69.89%
40. Cc1cc2nc(C(C)C)cc(N3CCN(c4ccc(O)cc4)CC3)n2n1  -69.46%
41. Cc1ccc2nc(CN3CCCCC3CCn3cccn3)cn2c1 (stereo not given)  -67.34%
42. O=C1NCc2ccc(NC(=O)C3CCCN3c3nccs3)cc21 (stereo not given)  -60.91%
43. Cc1nccn1CC1CCCN(C(=O)Cc2ccsc2)C1 (stereo not given)  -60.26%
44. c1coc(-c2nnc(CN(Cc3cccs3)CC3CCCO3)o2)c1 (stereo not given)  -56.15%
45. O=C(Nc1cccc(OCc2ccc(F)cc2)c1)C1COCCO1 (stereo not given)  -50.82%
46. Fc1cccc(-n2ccc(CN3CCCCC3Cn3cncn3)n2)c1 (stereo not given)  -49.02%
47. COc1ccc(CCN2CCCC(CN(C)Cc3ccc(C)o3)C2)cc1 (stereo not given)  -48.89%
48. CCCNC(=O)NC(=O)CNC(C)(C)c1ccc2c(c1)OCO2  -45.43%
49. COC(C)(CNS(=O)(=O)c1cn(C)cn1)c1ccccc1F (stereo not given)  -43.86%
50. FC(F)(F)C1CN(Cc2cccc(OCc3ccccn3)c2)CCO1 (stereo not given)  -40.76%
51. CCn1ccnc1CN(C)c1cc(C2CCCNC2)nc(C)n1 (stereo not given)  -40.5%
52. CC(C)(C)OC(=O)N1CCCc2ccc(NCc3ccon3)cc21  -36.28%
53. O=C(O)C(F)(F)F.O=C(c1cnccn1)N1CCCC2(CCN(Cc3ccsc3)C2)C1 (stereo not given)  -36.03%
54. CCOc1cccc(C(C)NC(=O)N2CCC(C(N)=O)CC2)c1 (stereo not given)  -34.65%
55. CCN(CC)C(CNS(=O)(=O)c1ccc(C(=O)NC)cc1)c1ccco1 (stereo not given)  -34.47%
56. COCCNC(=O)NCc1cccc(-n2ccnc2)c1  -31.59%
57. CCc1cnc(C)nc1N1CCC(Cc2cccc(C(=O)O)c2)C1 (stereo not given)  -30.8%
58. O=C(c1cc(F)cc2[nH]cnc12)N1CCCCC1Cn1cccn1 (stereo not given)  -30.08%
59. CC(=O)c1ccc(NC(=O)C(NC(=O)Nc2ccccc2)C(C)C)cc1 (stereo not given)  -29.84%
60. O=C(CN1CCc2cncnc2C1)NCCOc1cccc(Cl)c1  -29.73%
61. CN(C)C(=O)CN1CCO[C@H]2CN(Cc3cccc(F)c3)C[C@H]21  -27.48%
62. O=C(NCCNC1CCN(c2nccs2)CC1)c1cccs1  -27.34%
63. CC(=O)N1CCCN(Cc2ccon2)c2ccccc21  -25.97%
64. Cc1ncc(CN(C)C2CCCN(c3cccnn3)C2)s1 (stereo not given)  -24.6%
65. c1ccc(C2(CNCc3cnc(N4CCOCC4)nc3)CC2)cc1  -24.34%
66. Cc1cc(NC(=O)CCN2CCCCC2Cn2cccn2)no1 (stereo not given)  -23.88%
67. O=C(Cn1ccc2sccc2c1=O)NC1CCCCC1  -23.53%
68. CCCN1C(=O)CC(N2CCN(c3ccc(F)cc3)CC2)C1=O (stereo not given)  -22.99%
69. COC(=O)NCC(=O)N1CCCC1c1nc(-c2ccccc2F)c[nH]1 (stereo not given)  -22.14%
70. CCc1nc(CNc2ccc(F)c(F)c2)no1  -20.9%
71. Cn1ccnc1SCCNC1CCN(c2ncccn2)CC1  -15.99%
72. CSCCC(Nc1nc(C)cc(C)n1)C(=O)NC(C)(C)CO (stereo not given)  -11.3%
73. CCc1cc(N2CCC(NCCc3ccccc3F)CC2)nc(C)n1  -10.81%
74. CCOc1cccc(CNC(=O)NCC(O)c2cccc(F)c2)c1 (stereo not given)  -6.007%
75. Cc1cccc(NC(=O)N2CC(C(=O)NC(C)C)C3(CCOCC3)C2)c1 (stereo not given)  -4.046%
76. CC(C)(NCc1ccc(C#N)cc1)c1ccc2c(c1)OCO2  -3.807%
77. Cn1cc(CN2CC3(CCN(Cc4ccsc4)C3)C2)cn1  -1.772%
78. Fc1cnc(N2CC3(CCN(Cc4ccsc4)C3)C2)nc1.O=C(O)C(F)(F)F  -1.441%
79. O=C(NCCc1c[nH]c2ccc(F)cc12)C1(n2cnnn2)CCCCC1  0.821%
80. CS(=O)(=O)NC1CCN(CCOCc2ccccc2)CC1  2.46%
81. Fc1ccc(-n2cccn2)c(CN2CCCCC2CCn2ccnc2)c1 (stereo not given)  3.883%
82. CN1CCCC(N(C)S(=O)(=O)c2cccc3ncccc23)C1 (stereo not given)  28.23%
83. O=C(Cc1ccc(F)cc1)NCC1CCN(Cc2ccsc2)CC1  35.08%
84. CCN(CC)C(CNCc1ccc(O)cc1)c1ccco1 (stereo not given)  37.38%
85. c1ccc(C(OCCNC2CCc3ncnn3C2)c2ccccc2)cc1 (stereo not given)  43.54%
86. COc1ccccc1CC1CCCN(CCN2CCOC2=O)C1 (stereo not given)  47.59%
87. OC(CNC1CCOCC1)c1ccc(Cl)c(F)c1 (stereo not given)  49.48%
88. Cc1ccccc1C1(CNCc2cnc(N3CCOCC3)nc2)CC1  50.04%
89. OC(CNC1CCOCC1)c1cccc(OCc2ccccc2)c1 (stereo not given)  51.28%
90. Cc1nc(C2CCCNC2)cc(N(C)CCc2ccccc2)n1 (stereo not given)  52.76%
91. Cn1ccnc1SCCNC1CCN(c2nc3ccccc3s2)CC1  58.02%
92. CCC(CC)CN1CCC2(CCCN(c3ncccn3)C2)C1 (stereo not given)  60.59%
93. c1ccc(Cn2cccn2)c(CN2CCCCC2CCn2ccnc2)c1 (stereo not given)  62.85%
94. CCN(CC)C(CNS(=O)(=O)NCc1ccccc1)c1ccco1 (stereo not given)  65.52%
95. c1cnc(N2CCCC3(CCN(Cc4ccsc4)C3)C2)nc1 (stereo not given)  66.41%
96. Fc1cccc(-n2cc(CN3CCCCC3CCn3ccnc3)cn2)c1 (stereo not given)  67.59%
97. CNCC(=O)N1CCCC1c1cncc(Oc2ccc(F)cc2)n1.Cl (stereo not given)  68.33%
98. CNCC[C@H]1CC(C)(C)Oc2ccc(OC)cc21  72.51%
99. OC(CNC1CCSCC1)c1cccc(OCc2ccccc2)c1 (stereo not given)  73.71%
100. CNCC[C@H]1CC(C)(C)Oc2ccc(OCC3CC3)cc21  74.97%
101. CC(C)(N)C(=O)N1CCCC1c1cncc(Oc2ccccc2)n1 (stereo not given)  77.57%
102. O=C(C1CC2(CCNCC2)CN1)N1CCN(c2cccc(Cl)c2Cl)CC1 (stereo not given)  78.29%
103. CC(C)(C)OC(=O)N1CCCN(Cc2ccon2)c2ccccc21  84.05%
104. CCc1nccn1CCNC1CCN(c2nc3ccc(Cl)cc3s2)CC1  85.53%
105. CN1CCC(NCC(O)c2cccc(OCc3ccccc3)c2)CC1 (stereo not given)  90.23%
